High-throughput results as filed in PubChem BioAssay.
IL-1B inflam inh – inhibitors of inflammasome signaling (IL-1 beta secretion); actives 4.7% (n = 360,000); THP-1 LPS/ATP IL-1B secretion, AlphaLISA, 16 h; stronger effect = lower value; activity change, % at 57.5 µM; in the data active means activity change below about -50%; inconclusive means mostly about -30% to -49%
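THP-1 cells pretreated 1 hr with compounds (up to 57.5 uM final), then stimulated with LPS (250 ng/mL final) plus ATP (1.25 mM final); secreted IL-1B measured by AlphaLISA after 16 hr, decreased signal indicating inhibition.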
HT1080-NT tox – kills 2HG-producing HT-1080-NT fibrosarcoma cells | actives 1.6% (n = 360,000) | Potency, µM (series often up to 46.1 µM), without a hit: at the top dose activity, negative = less viability, actives largely listed as cytotoxic | HT-1080-NT fibrosarcoma viability, CellTiter-Glo ATP luminescence, 48 h;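 further: NT is the 2HG producing partner of a matched IDH1 knockdown line; potency means the concentration at half of the fitted maximal effect; 0% = DMSO-treated cells and -100% = media-only wells without cells; nearly all actives have a fitted effect of over 55% in size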
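Luminescent CellTiter-Glo readout after 48 hours of compound exposure at 37 degrees C defined viability of HT-1080-NT cells. Activity was normalized to DMSO wells and cell-free media wells; concentration-response curves were fitted and assigned curve classes.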
HT1080 IDH1KD tx – kills HT-1080 cells with IDH1 knockdown. actives 2% (n = 360,000). HT-1080 IDH1 knockdown viability, ATP luminescence, 48 h. Potency, µM (series often up to 46.1 µM), inactives show at the top dose activity, negative = toxicity, actives largely listed as cytotoxic;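 further: potency means the concentration at half of the fitted maximal effect; 0% = DMSO wells and -100% = cell-free medium wells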
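Luminescent ATP read-out (CellTiter-Glo, 10 min at room temperature) after 48 h compound exposure at 37 °C gave viability of IDH1-knockdown HT-1080 cells. Activity was normalised to DMSO and cell-free wells, then fitted as concentration-response curves.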
KB-V1 cytotox – KB-V1 MDR subline cytotoxicity; KB-V1 MDR cells viability, CellTiter-Glo, 72 h; Potency, µM (titrated, usually from 46.1 µM), most hits filed as cytotoxic; actives 3.4% (n = 400,000); further: potency means the concentration at half of the fitted maximal effect; nearly all actives have a fitted effect of over 60% in size
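Luminescent ATP read-out (CellTiter-Glo, 10 min) measures survival of drug-selected KB-V1 MDR cells after 72 h, 37 degrees C compound exposure. Medium: phenol-red-free DMEM, 10% FBS. Values from fitted concentration-response curves.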
KB-3-1 tox – kills parental KB-3-1 adenocarcinoma cells; actives 1.4% (n = 400,000); KB-3-1 viability, CellTiter-Glo ATP luminescence, 72 h; Potency, µM (highest dose often 46.1 µM), most hits filed as cytotoxic; further: potency means the concentration at half of the fitted maximal effect; nearly all actives have a fitted effect of over 60% in size
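Using CellTiter-Glo luminescence, growth of non-resistant KB-3-1 adenocarcinoma cells is assessed 72 h after pin-tool compound addition at 37 °C. Normalized responses across the concentration series yield fitted curves.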
Active calls of the source: *; i = inactive; u = inconclusive; x = no result given; [ ] = another dose, or the depositor's remark. An excerpt weighted towards active compounds, which were near 8.8% of everything screened. Unless noted, the call rests on the fitted dose curve; in most records, active means well fitted curve in the direction sought with a large enough effect; inconclusive means small, poorly fitted or top-dose-only effect, or another doubt; inactive means no such curve, though single readings can be large; an effect the other way counts as inactive or inconclusive. Unless noted, on the % scale 0 is the no-effect control and ±100 the full control effect.

SMILES	IL-1B inflam inh	HT1080-NT tox	HT1080 IDH1KD tx	KB-V1 cytotox	KB-3-1 tox
COP(=O)(OC)C(Nc1ccc(C)cc1)c1ccc(Br)cc1 (configuration not stated)	-25	-3%	-11%	i	i
COc1cc(/C=C(/C#N)c2nc3ccccc3[nH]2)ccc1OCC(=O)Nc1ccccc1C(C)C	19	16%	8%	u	u
NC(=O)C1CCN(c2nnc(-c3ccc4c(c3)OCCCO4)s2)CC1	x	x	x	i	i
C=CCn1c(O)c(C2=c3ccccc3=NC2=O)sc1=Nc1ccc(O)cc1	-50*	-4%	u	u	u
CCNc1nc(SCC(=O)Nc2ccc(Cl)c(Cl)c2)nc(N2CCOCC2)n1	-59*	u	u	i	u
O=C(/C=C/c1cccnc1)c1ccc([N+](=O)[O-])cc1	-21	u	-25%	i	i
CCCCC(=O)Nc1ccnc(-c2cccnc2)n1	9	-19%	-10%	16µM*	i
O=C(N/N=C/c1cccc([N+](=O)[O-])c1)c1c[nH]c2ccccc12	-12	-14%	-7%	i	i
Cc1ccc2c(c1)c1c3n2CCN(C(=O)CCl)C3CCC1 (configuration not stated)	-99*	16µM*	u	i	i
CN1CCN(CC2(O)CCN(S(=O)(=O)c3ccc(Cl)cc3)CC2)CC1	-7	-6%	1%	i	i
COc1ccccc1NC(=O)C1CCCN(c2nc(C)cc(C)n2)C1 (configuration not stated)	14	9%	0%	u	i
COc1ccc(S(=O)(=O)N2CCN=C2SCc2cccc(C)c2)cc1	u	-1%	-17%	x	x
COc1cc2c(cc1OC)CN(C(=O)CSc1ccccc1C)CC2	-60*	-5%	3%	i	i
Nc1nc(=O)n(C2CC(O)C(CO)O2)cc1F (configuration not stated)	18	-20%	5.2µM*	i	i
C[C@H](CO)N1C[C@H](C)[C@@H](CN(C)Cc2ccc(Oc3ccccc3)cc2)Oc2cc(Br)ccc2S1(=O)=O	-2	u	u	i	i
Cc1ccc(NC(=O)CCNC(=O)c2ccccc2Cl)cc1S(=O)(=O)N(C)C	-23	6%	9%	i	i
O=C(Nc1ccc(C(F)(F)F)cc1)C1CCN(c2cnccn2)CC1	16	u	-17%	i	i
O=C(/C=C/c1ccncc1)c1ccc2c(c1)OCCO2	-98*	u	18µM*	u	23µM*
Cc1ccsc1/C=C/c1ccc2cccc(O)c2n1	-26	13µM*	11µM*	13µM*	u
Cc1onc(-c2c(F)cccc2Cl)c1C(=O)NC1=NCCS1	-2	4%[9.24 µM]	-3%	i	i
CCS(=O)(=O)c1ccc(O)c(NC(=O)Nc2ccc(C(C)(C)C)cc2)c1	-88*	u	u	i	i
Cc1cccc(NC(=O)C(=O)NCC(c2cccnc2)N2CCN(Cc3ccccc3)CC2)c1 (configuration not stated)	x	x	x	i	i
N#Cc1c(NC(=O)c2ccc([N+](=O)[O-])o2)sc2c1CCC2	-94*	u	u	18µM*	5.2µM*
N#Cc1c(N)nc2c(c1-c1ccc3c(c1)OCO3)CCc1ccccc1-2	-12	u	16µM*	u	u
O=C(CSc1nc2ccccc2c(=O)[nH]1)c1ccc(O)cc1O	28	-30%	u	i	i
SMILES	IL-1B inflam inh	HT1080-NT tox	HT1080 IDH1KD tx	KB-V1 cytotox	KB-3-1 tox
Cc1cc(C(=O)NNc2ccccc2F)no1	3	5.2µM*	2.6µM*	i	i
COc1ccc(C(=O)CC2(O)C(=O)N(Cc3cccc(C(F)(F)F)c3)c3ccccc32)cc1 (configuration not stated)	x	x	x	15µM*	u
CCc1cccc(NC(=O)c2ccc(Br)o2)c1	u	12%	-1%	i	i
COc1ccc(C)cc1Nc1n[n+](-c2ccccc2)c(-c2ccc(N(C)C)cc2)s1	-67*	-22%	-3%	i	u
Cc1ccc2nsnc2c1NC(=O)c1ccc([N+](=O)[O-])o1	-92*	-14%	u	u	4.1µM*
COc1ccc(C=O)cc1CN1CCCN(Cc2ccccc2F)S1(=O)=O	u	-2%	-15%	i	i
COc1ccccc1NC(=O)/C(C#N)=C/c1c(C)nn(-c2ccc(F)cc2)c1Cl	0	-4%	1%	i	i
COc1ccccc1CNc1ncnc2onc(-c3ccc(Cl)cc3)c12	x	x	x	i	i
Cc1nc2cc(NCc3ccccc3O)ccc2n1Cc1ccccc1	-54*	-20%	-23%	u	i
O=C(N/N=C/c1sc2ccccc2c1O)c1ccccc1	51	8.2µM*	2.6µM*	u	i
O=C1CC(c2cccc([N+](=O)[O-])c2)c2ccc3ccccc3c2N1 (configuration not stated)	-4	u	u	13µM*	i
Cc1ccc(C)c(NC(=O)CN2C(=O)c3cccc4cccc2c34)c1	x	x	x	i	i
COc1ccc(C(=O)N/N=C/c2sc3ccccc3c2O)cc1	9	u	u	u	7.3µM*
NC(=O)N1c2ccccc2C=Cc2ccccc21	31	u	-9%	i	i
CCN(CC)c1ccc(C(=O)NCc2ccc3c(c2)CCN3C(=O)c2ccc(F)cc2)cc1	x	x	x	u	15µM*
C=CCn1c(=O)/c(=C/c2ccc(Cl)cc2)s/c1=C(\C#N)c1nnc2n1CCCCC2	-79*	-15%	-1%	x	x
CS(=O)(=O)c1nc(-c2ccccc2)cc(-c2ccccc2)c1C#N	-56*	23µM*	u	i	u
Cc1ccnc(SCC(=O)Nc2sc3c(c2C#N)CCC(C(C)(C)C)C3)n1 (configuration not stated)	25	25%	12%	13µM*	u
COc1ccc(C(=O)Nc2ccc3c(c2)OCCO3)cc1	-15	-16%	u	u	i
CN(Cc1ccc(F)cc1)S(=O)(=O)c1nnc(NC(=O)c2ccccc2Br)s1	-16	-6%	0%	i	i
CCCOc1ncnc2c1[nH]c1ccccc12	-10	-20%	u	u	u
O=C(COC(=O)Cc1c(F)cccc1Cl)Nc1nnc(-c2ccccc2)o1	10	1%	-7%	i	i
CC(=O)CC1OC(=O)C(Br)=C1NCc1ccccc1 (configuration not stated)	-100*	3.5µM*	0.89µM*	i	i
